CYP2C9 act = CYP2C9 (human) activation. P11712. recombinant CYP2C9, luciferin-H conversion, luminescence; hits give high values; factor 1 = untreated enzyme, 0 = blocked. activation factor at 5 µM. 1.4% of 96,000 active;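 active = activation factor of 2 or more for CYP2C9 at a 5 µM dose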;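 note: 0 = sulfaphenazole-blocked wells and 1 = vehicle-only wells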
PostGolgi ctrl = growth of the yeast control strain, post-Golgi counter-screen; inhibition, % at 10 µM; efflux-deficient yeast background strain, growth absorbance A615, 16 h; 5% of 98,000 active
CYP2C19 inh = human CYP2C19 inhibition | AID 778 | inhibition, % at 5 µM | P33261 | 21% of 96,000 active | CYP2C19 Supersomes, luciferin-H EGE luminescence, 30 min;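 active = CYP2C19 inhibition above a set limit at 5 µM in the primary screen, cut at about 50% in these data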;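 note: plate controls were negative control wells for no effect and 2.5 mM tranylcypromine positive control for full effect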
Target sequence (P33261 whole entry, looked up): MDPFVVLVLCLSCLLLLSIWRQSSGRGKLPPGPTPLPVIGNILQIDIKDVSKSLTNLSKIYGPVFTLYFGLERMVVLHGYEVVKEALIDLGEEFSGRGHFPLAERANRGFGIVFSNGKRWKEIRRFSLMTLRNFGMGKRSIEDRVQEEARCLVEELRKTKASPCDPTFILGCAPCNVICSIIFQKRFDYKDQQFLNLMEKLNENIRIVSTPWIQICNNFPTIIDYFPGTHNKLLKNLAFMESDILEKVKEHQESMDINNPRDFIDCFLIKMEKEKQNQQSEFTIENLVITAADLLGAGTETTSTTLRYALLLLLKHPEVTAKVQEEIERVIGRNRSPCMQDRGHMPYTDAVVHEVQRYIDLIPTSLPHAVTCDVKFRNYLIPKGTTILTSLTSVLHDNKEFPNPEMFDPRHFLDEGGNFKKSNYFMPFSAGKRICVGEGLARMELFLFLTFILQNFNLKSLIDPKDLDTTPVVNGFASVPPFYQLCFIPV
PostGolgi yeast = growth inhibition of a yeast mutant, post-Golgi transport screen; post-Golgi transport phenotypic cell assay; inhibition, % at 10 µM; 0.9% of 98,000 active;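 note: yeast cells grown in 1536-well plates; yeast grown about 18 h at 30C before absorbance read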
CYP2C19 activ = activators of human cytochrome P450 2C19; activation factor at 5 µM; P33261; recombinant CYP2C19, luciferin-H EGE luminescence; hits give high values; 0 = fully inhibited enzyme, 1 = untreated enzyme; AID 1025; 96,000 tested, under 10 active;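 active = activation factor of at least 2 at 5 µM in the primary screen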;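 note: 0 = wells with 2.5 mM tranylcypromine and 1 = vehicle-only wells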
CYP2C9 inhib = human CYP2C9 inhibition. AID 777. inhibition, % at 5 µM. CYP2C9 Supersomes, luciferin-H conversion, luminescence. 20% of 96,000 active. P11712;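 active = blocking of liver enzyme CYP2C9 beyond about 50% at 5 µM, limit read from the data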
* = called active by the depositor; . = no result given. This is a sample that favours compounds with a hit; in the whole collection about 32% have one here. Cut-off read from the data, not from the text of the source, unless noted: active = inhibition above about 30%; inactive = the rest.

SMILES	CYP2C9 act	PostGolgi ctrl	CYP2C19 inh	PostGolgi yeast	CYP2C19 activ	CYP2C9 inhib
O=C(NNC(=O)C1CC1c1ccccc1)Nc1cccc(Cl)c1 (stereo unspecified)	0.9	0	22	-1	0.8	13
Clc1cc(Br)ccc1OCCn1ccnc1	0.1	8	96*	9	0	93*
O=C(N1CCCCC1)C12CC3CC(C1)CC(C(=O)N1CCCCC1)(C3)C2	0.4	-2	66*	-5	0.3	64*
Cc1cc2nc(NC3=NCN(Cc4ccc5c(c4)OCO5)CN3)nc(C)c2cc1C	0.9	.	9	.	0.9	6
COc1ccccc1N1C(=O)c2cccc3c(C(=O)O)ccc(c23)C1=O	1.1	-2	6	-9	0.9	-5
CC(C)(C)NC(=O)C(c1ccccc1)N(C(=O)C1CSC(=O)C1)c1ccccc1 (stereo unspecified)	0.9	13	23	1	0.8	12
CCCC(=O)c1ccc(N2CCN(S(=O)(=O)c3ccccc3)CC2)c(F)c1	1	3	2	-2	1	-2
COc1cc(OC)c2c(C)c(Cl)c(=O)oc2c1	1.1	10	4	-2	1	-10
CCc1c(C)nc(N)n2c(SCC(=O)Nc3ccccc3OC)nnc12	1.1	2	-8	24	1.1	-10
CCOCc1nc(C)c(Cl)c(NS(=O)(=O)c2ccc(N)cc2)n1	0.8	1	-4	5	1	24
Cc1ccc(NC(=O)CCC(=O)NNC(=O)Cc2ccccc2)cc1C	1.1	12	25	-22	0.7	-10
Cc1oc(C(=O)O)cc1COc1ccc2c3c(c(=O)oc2c1C)CCCC3	1.1	.	-4	.	1	-14
CCS(=O)(=O)N1CCC(C(=O)NCC2CCCO2)CC1 (stereo unspecified)	1.1	-2	-11	2	1.1	-14
O=C(CN1CCN(c2ncccn2)CC1)NCc1ccccc1	0.1	-5	61*	27	0.4	92*
CCCCC(c1nnnn1CCOC)N1CCN(c2cccc(OC)c2)CC1 (stereo unspecified)	0.5	13	70*	-1	0.3	54*
CC(/C=N/n1cnnc1)=C\c1ccccc1	0.9	12	94*	7	0.1	13
COc1cccc(C2/C(=C(\O)c3ccc(OC)c(OC)c3)C(=O)C(=O)N2c2cc(C)on2)c1 (stereo unspecified)	1.1	3	-13	-3	1.1	-11
COc1ccc(/C=C2/C(=O)N=C3SCCN32)cc1	0.9	7	24	-1	0.8	6
CCOC(=O)c1cc(-c2ccc(C)o2)n[nH]1	0.5	-1	42	-6	0.6	52*
CC1=CC(C)(C)Nc2cc(C)c(C)cc21	0.8	-4	92*	5	0.1	19
COc1cc(NC(=O)c2nnn(Cc3ccc(SC)cc3)c2N)cc(OC)c1	0.9	4	7	7	0.9	13
Cc1cccc(CSCc2nnc(N)s2)c1	1.1	9	37	-2	0.6	-12
CCC1(C)Cc2c(sc3nc(NN)n(C)c(=O)c23)CO1 (stereo unspecified)	0.1	-1	99*	-5	0	94*
Cc1cccc(CSc2ncnc3c2cnn3Cc2ccccc2)c1	0.5	13	-2	13	1	49
Cc1ccc2[nH]c(-c3ccccc3)c(CN3CCOCC3)c(=O)c2c1	1.2	-5	2	-3	1	-16
SMILES	CYP2C9 act	PostGolgi ctrl	CYP2C19 inh	PostGolgi yeast	CYP2C19 activ	CYP2C9 inhib
COCc1cc(=O)[nH]c2cc(NC(=O)C(C)(C)CCl)c(C)cc12	1	10	24	-5	0.8	4
O=C(Nc1nnc(CC(c2ccccc2)c2ccccc2)s1)c1ccco1	0.8	6	12	-7	0.9	22
CCOc1ccc(S(=O)(=O)Nc2cccnc2)cc1	0.3	-3	94*	4	0.1	66*
COc1ccc(-c2ccc(C#N)c(OC(=O)c3c(Cl)cccc3Cl)n2)cc1	0.8	10	-10	6	1.1	23
Cc1onc(-c2ccccc2)c1C(=O)Nc1sc2c(c1C#N)CCC2	0.3	44*	4	3	1	68*
COc1cc2c(N3CCOCC3)cc(O)c(CC(=O)Nc3ccccc3)c2cc1OC	0.9	5	19	-11	0.8	10
CCC(Sc1nc2n[nH]c(C)c2c(=N)n1-c1cccc(Cl)c1C)C(=O)N(CC)CC (stereo unspecified)	0.4	-3	4	-6	1	59*
CCNC(=S)NN(c1ccccc1)c1ccccc1	0.6	-7	96*	1	0	44
O=C(COC(=O)c1ccco1)Nc1cccc(Br)c1	0.6	4	16	8	0.8	45
COc1ccc(S(=O)(=O)n2nc(-c3ccc(Cl)cc3)cc2N)cc1OC	0.2	31*	83*	-1	0.2	80*
COc1cc(C(=O)N2CCN(C(=O)c3ccccc3)CC2)cc(OC)c1OC	1.2	6	-17	0	1.2	-23
CCCCn1c(=O)[nH]c(=O)c2c1nc(-c1ccc(-c3ccccc3Br)o1)n2CC	0.5	10	15	4	0.9	47
COc1cc(/C=N/NC(=O)CNC(=O)c2ccccc2)ccc1OC(=O)c1cccs1	0.6	-1	27	-5	0.7	38
CCn1c(=S)[nH]c2cc(S(=O)(=O)N3CCCCC3)ccc21	0.5	15	45	-3	0.6	51*
COc1ccc(-n2nnnc2SCC(=O)Nc2nnc(C)s2)cc1	0.5	-11	16	20	0.8	54*
COCCNC(=O)c1c(N)n(/N=C/c2cccs2)c2nc3ccccc3nc12	0.4	13	9	4	0.9	61*
O=C(CSc1nnnn1-c1ccccc1)c1cc2ccccc2oc1=O	0.4	9	40	0	0.6	60*
CCOc1ccc(-c2cc(C(=O)Nc3ccc4c(c3)OCCO4)c3ccccc3n2)cc1	0.2	4	49	-9	0.5	78*
COc1cccc(-n2c(SCC(=O)N3c4ccccc4CC3C)nnc2-c2ccco2)c1 (stereo unspecified)	0.1	14	80*	-6	0.2	92*
COc1ccccc1NC(=O)C/C(N)=N/O	1.1	10	4	-6	1	-8
O=C(Nc1ccc2c(c1)OCO2)c1ccncc1	0.8	-1	53*	-4	0.5	19
O=C(NCCCN1CCOCC1)c1cc2c(s1)CSC2	1.1	-1	11	2	0.9	-11
CN(c1ccccc1)S(=O)(=O)c1ccc(C(=O)OCC(=O)N2CCOCC2)cc1	0.5	3	55*	10	0.5	48
O=[N+]([O-])c1ccc(-c2cc(-c3ccncc3)nc3ccc4ccccc4c23)cc1	0.7	-4	4	2	1	26
c1ccc(-c2nc(NCc3cccnc3)c3oc4ccccc4c3n2)cc1	0.4	55*	35	17	0.6	58*
CCOc1ccc2nc(SCC(=O)NC(=O)NCc3ccco3)[nH]c2c1	0.9	3	-6	-3	1.1	10
O=C(Nc1ccc(Cl)cc1)N(Cc1cccnc1)Cc1ccco1	0.1	2	100*	-5	0	90*
N#Cc1c(N)c(C(=O)c2ccccc2)n2c1CCCC2	1.1	14	66*	-1	0.3	-6

Screening data from PubChem.
